Assay outcomes (PubChem)
Sampled rows, rich in hits. Any-hit rate of the full collection: about 2.9%.
S2 tox – viability counter-screen for ATXN expression inhibitors; S2 cells (HEK-293 line with an ATXN2-luciferase reporter) viability, CellTiter-Fluor protease fluorescence, 24 h; Potency, µM (highest dose often 56.7 µM), most hits filed as cytotoxic; 400,000 compounds, 0.49% hits; also: nearly all actives have a fitted effect of over 40% in size
Nrf2 block – blocks Nrf2 signaling; A549 ARE-Fluc reporter, luciferase luminescence, 18-24 h; AID 504444; 360,000 compounds, 2.1% hits; Potency, µM (titrated, usually from 46 µM), usual class: inhibitors; also: nearly all actives have a fitted effect of over 60% in size
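Nrf2 function is reported as luminescence of an ARE-controlled luciferase in A549 cells. Compounds were tested at several concentrations, and a CellTiter-Fluor read on the same wells flagged cytotoxicity.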
A549 tox – A549 cytotoxicity, counter-screen for Nrf2 inhibitors; A549 ARE-Fluc cells, CellTiter-Fluor viability, 18-24 h; Potency, µM (doses to about 46 µM), most hits filed as inhibitors; 390,000 compounds, 0.16% hits
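A549 ARE-Fluc cells in 5% FBS OPTI-MEM, 5000 cells/well, rested 2 h then exposed to compounds in concentration-response for 18-24 h at 37 °C. Viability by CellTiter-Fluor fluorescence (Ex 405/Em 525) after 30 min; luciferase luminescence (BugLite, 15 min, RT) read afterwards.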
ATXN2 expr inh – inhibitors of ATXN2 expression | HEK-293 ATXN2-luciferase reporter, luminescence, 24 h | 360,000 compounds, 0.72% hits | Potency, µM (highest dose often 57 µM), usual class: inhibitors; also: nearly all actives have a fitted effect of over 55% in size
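ATXN2-luciferase reporter cells (luciferase flanked by upstream and downstream ATXN2 gene portions) were treated 24 h at 37 °C with compounds at up to 57 uM. SteadyGlo luminescence gave expression; GF-AFC fluorescence gave viability.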
Nrf2 ARE act – activators of Nrf2 (ARE) signaling; 410,000 compounds, 0.31% hits; AREc32 ARE-luciferase reporter (MCF7-derived line), luminescence, 24 h; Potency, µM (top dose mostly 46.1 µM), usual class: activators; also: nearly all actives have a fitted effect of over 65% in size
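Steps: seed AREc32_Fluc cells (1000/well, 5% FBS OPTI-MEM); incubate overnight at 37 deg C; add 23 nL compound; incubate 24 hr; add Steady-Glo; hold 30 min RT; read luminescence.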
Each line names hits and unclear results; the compound was inactive in the other large screens. Calls follow the shape of the dose curve; as a rule, active = well fitted curve in the direction sought with a large enough effect; inconclusive = small, poorly fitted or top-dose-only effect, or another doubt; inactive = no such curve, though single readings can be large; an effect the other way counts as inactive or inconclusive.

CCOC(=O)c1cc(-c2ccccc2)n(CCC(=O)NCCc2ccccc2)c1C	none (no result: S2 tox, Nrf2 block, ATXN2 expr inh)
O=C(Nc1nc2c(s1)CCCC2)c1cccc(S(=O)(=O)N2CCCc3ccccc32)c1	Nrf2 block 20.6µM
Cc1cccc2c1-c1sc(C(=O)Nc3ccccc3N3CCN(C)CC3)cc1CO2	S2 tox inconclusive, ATXN2 expr inh 28.2µM
O=C1NC[C@H](Cc2ccccc2)N(C[C@H]2CCCN2C[C@H](Cc2ccccc2)N2C[C@H](Cc3ccccc3)N(CCc3ccccc3)C(=O)C2=O)C1=O	S2 tox 18µM, Nrf2 block inconclusive, A549 tox inconclusive, ATXN2 expr inh inconclusive
CCC(NC(=O)c1cc(COc2cc(C)c(Cl)c(C)c2)on1)c1ccncc1 (stereo not drawn)	none (no result: ATXN2 expr inh)
N#C/C(=N\Nc1ccc(Cl)cc1)C(=O)c1ccsc1	S2 tox inconclusive, Nrf2 block 16.4µM, A549 tox inconclusive, ATXN2 expr inh inconclusive
CCN(CC)C(=O)Cn1cc(S(=O)(=O)CC(=O)NCc2ccc(F)cc2)c2ccccc21	none
O=C(Nc1ccc2c(c1)OCCO2)C1CCN(c2ncccn2)CC1	none
CS(=O)(=O)c1cccc(NC(=O)C2CC2)c1	none
Cc1sc(NC(=O)c2ccco2)c(CN2CCN(c3ccccc3)CC2)c1C	none
Cc1cccc(-c2nnn(CC/C(N)=N/O)n2)c1	none
C/C(=N\NC(=O)C1CCCN(S(=O)(=O)c2ccccc2)C1)c1ccccn1 (stereo not drawn)	S2 tox inconclusive, Nrf2 block 12µM, A549 tox inconclusive, ATXN2 expr inh 8.9µM
CNc1ccccc1C(=O)OC(C)C(=O)Nc1ccc(Cl)cn1 (stereo not drawn)	A549 tox inconclusive, ATXN2 expr inh 8.91µM
C=C1C(=O)[C@]23C[C@H]1CC[C@H]2[C@]1(C)[C@@H](OC(C)=O)CC[C@@](C)(C(=O)O)[C@H]1C[C@@H]3O	ATXN2 expr inh 3.2µM, Nrf2 ARE act inconclusive (no result: S2 tox, Nrf2 block, A549 tox)
CN(CCOc1ccccc1)CC(=O)Nc1cc([N+](=O)[O-])ccc1Cl	Nrf2 block 16.4µM
O=C(Nc1nc(-c2cccs2)cs1)c1cccc(S(=O)(=O)N2CCCCCC2)c1	Nrf2 block inconclusive
Cc1ccccc1Nc1c([N+](=O)[O-])cncc1[N+](=O)[O-]	none
O=C(CCn1cnc2onc(-c3ccc(F)cc3)c2c1=O)Nc1cccc(C(F)(F)F)c1	Nrf2 block inconclusive, A549 tox inconclusive, ATXN2 expr inh inconclusive (no result: S2 tox)
CC(=O)c1ccc(S(=O)(=O)Nc2ccc(C(=O)NC3CC3)cc2)cc1	none
CCCCc1c(-c2ccccc2OC)ncn1Cc1cccc(-c2ccccc2)c1	S2 tox inconclusive, ATXN2 expr inh 28µM (no result: Nrf2 block, A549 tox)
O=C(NCc1cccnc1)/C(=C/c1ccc(-c2ccc(Cl)cc2)o1)S(=O)(=O)c1ccccc1	Nrf2 block 21µM, A549 tox inconclusive, ATXN2 expr inh 13µM, Nrf2 ARE act inconclusive (no result: S2 tox)
COc1ccc(C(=O)N2CCN(Cc3cc(=O)n4nc(-c5ccccc5C)sc4n3)CC2)cc1OC	none (no result: Nrf2 block)
O=S(=O)(c1ccc(Cl)cc1)c1cnc2ccccc2n1	S2 tox inconclusive, Nrf2 block inconclusive, Nrf2 ARE act inconclusive
CC(C)CCNC(=O)C(c1ccco1)N(Cc1ccccc1)C(=O)c1snc(C(N)=O)c1N (stereo not drawn)	none
C[C@@H]1CN([C@H](C)CO)S(=O)(=O)c2ccc(-c3ccc(C#N)cc3)cc2O[C@H]1CN(C)C(=O)Nc1cc(F)ccc1F	S2 tox inconclusive, ATXN2 expr inh 15.8µM (no result: Nrf2 block, A549 tox)
COc1cccc(CN2CCC2(C)C(=O)Nc2cccc3cccnc23)c1OC (stereo not drawn)	S2 tox inconclusive, ATXN2 expr inh 2.51µM (no result: Nrf2 block, A549 tox)
C/C(=N\NC(=O)C1CCCN(S(=O)(=O)c2ccccc2)C1)c1ccncc1 (stereo not drawn)	none
Nc1[nH]n2c(=O)cc(-c3ccccc3)nc2c1N=Nc1ccccc1	S2 tox 32µM, A549 tox inconclusive, ATXN2 expr inh inconclusive (no result: Nrf2 block)
O=NN(Cc1cccnc1)Cc1cccnc1	none (no result: Nrf2 block, A549 tox)
CCSc1nnc(NC(=O)C(CC)(C(F)(F)F)C(F)(F)F)s1	Nrf2 block 15µM, A549 tox inconclusive
CCCN(CCC)CCCNC(=O)Cn1ncc2c3ccccc3n(Cc3ccccc3F)c2c1=O	S2 tox 14µM, Nrf2 block inconclusive, ATXN2 expr inh inconclusive
Cc1ccccc1C(=O)/C(C#N)=N/Nc1c(C)n(C)n(-c2ccccc2)c1=O	S2 tox inconclusive, Nrf2 block 8.2µM, A549 tox 18µM, ATXN2 expr inh 7.1µM
CCn1c(CNC(=O)COc2ccc(C(C)C)cc2)nnc1SCC(=O)Nc1ccccc1F	Nrf2 block inconclusive
CCC[C@@H](C=O)NC(=O)[C@H](CC(C)C)NC(=O)[C@H](CC(C)C)NC(=O)OCc1ccccc1	ATXN2 expr inh 1.53µM (no result: S2 tox, Nrf2 block, A549 tox, Nrf2 ARE act)
COc1cccc(CN(C)C(=O)c2cc(S(=O)(=O)N3CCN(c4ccccc4)CC3)ccc2Cl)c1	Nrf2 block 21µM
O=C(c1ccc(C#Cc2ccccc2)o1)N1CCN(c2ccccn2)CC1	S2 tox inconclusive, Nrf2 block 18.4µM, A549 tox inconclusive, ATXN2 expr inh inconclusive
CCOP(=O)(OCC)c1nc(-c2ccc(Cl)cc2Cl)oc1N1CCCCC1	Nrf2 block 20.6µM, A549 tox inconclusive
